# Experimental data taken from article PMC7862700, “An all-to-all approach to the identification of sequence-specific readers for epigenetic DNA modifications on cytosine”.
# Columns and labels:
# Experiment in all cases: DAPPL (digital affinity profiling via proximity ligation, sequencing); 10 mM Tris-HCl pH 7.5, 50 mM NaCl, 1 mM DTT, 4% glycerol, room temperature, 30 min; GST-TFs on glutathione beads, 16-mer random dsDNA library, 0.1% formaldehyde crosslink after washing; high values mean tight binding
# [1] = target: T1, FLI1 (Homo sapiens, UniProt Q01543 1-452); settings: protein: recombinant; tags: N-terminal GST; dsDNA, one strand shown
# T1 sequence: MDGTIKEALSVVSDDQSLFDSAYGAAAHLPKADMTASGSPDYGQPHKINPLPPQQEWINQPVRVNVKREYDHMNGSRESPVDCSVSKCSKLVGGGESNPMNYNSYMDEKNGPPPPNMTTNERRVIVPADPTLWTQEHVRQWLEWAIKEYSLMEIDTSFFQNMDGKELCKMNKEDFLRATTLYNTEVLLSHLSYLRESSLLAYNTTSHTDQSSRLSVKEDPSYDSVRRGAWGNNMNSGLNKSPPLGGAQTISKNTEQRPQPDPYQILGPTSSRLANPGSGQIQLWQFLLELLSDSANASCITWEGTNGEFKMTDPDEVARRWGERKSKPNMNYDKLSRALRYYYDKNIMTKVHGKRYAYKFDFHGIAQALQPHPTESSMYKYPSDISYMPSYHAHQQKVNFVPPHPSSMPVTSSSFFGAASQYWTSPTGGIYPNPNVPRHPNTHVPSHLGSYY
# Outline: (§1)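 Human transcription factors fused to GST were expressed in yeast, captured on glutathione beads, given DNA barcodes and pooled with a GST-only negative control. Pools were incubated with 200 nmole of a 16-mer random double-stranded DNA library in Tris/NaCl/DTT/glycerol buffer at room temperature for 30 min. They were then washed, crosslinked with 0.1% formaldehyde, proximity-ligated (BsaI/T4 ligase, 1 h, 37 °C), PCR-amplified and sequenced on an Illumina NextSeq500. Binding signal is each 6-mer's read frequency for a factor divided by its frequency for the GST control.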
# [2] = target: T2, ELK1 (Homo sapiens, UniProt P19419 1-428); settings: protein: recombinant; tags: N-terminal GST; dsDNA, one strand shown
# T2 sequence: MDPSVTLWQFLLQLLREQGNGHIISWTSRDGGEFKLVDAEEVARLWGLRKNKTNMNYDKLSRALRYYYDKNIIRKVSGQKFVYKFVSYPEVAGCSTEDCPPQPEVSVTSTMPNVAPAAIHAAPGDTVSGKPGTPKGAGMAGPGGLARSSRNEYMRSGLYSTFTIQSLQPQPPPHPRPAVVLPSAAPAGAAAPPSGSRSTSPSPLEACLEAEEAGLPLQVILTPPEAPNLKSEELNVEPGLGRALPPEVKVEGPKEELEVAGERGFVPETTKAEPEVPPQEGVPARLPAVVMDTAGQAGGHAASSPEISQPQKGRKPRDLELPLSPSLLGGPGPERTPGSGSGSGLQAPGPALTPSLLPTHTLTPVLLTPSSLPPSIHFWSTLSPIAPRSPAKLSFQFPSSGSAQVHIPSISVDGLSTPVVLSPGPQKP
# Outline: as §1
# [3] = target: T3, GABPA (Homo sapiens, UniProt Q06546 1-454); settings: protein: recombinant; tags: N-terminal GST; dsDNA, one strand shown
# T3 sequence: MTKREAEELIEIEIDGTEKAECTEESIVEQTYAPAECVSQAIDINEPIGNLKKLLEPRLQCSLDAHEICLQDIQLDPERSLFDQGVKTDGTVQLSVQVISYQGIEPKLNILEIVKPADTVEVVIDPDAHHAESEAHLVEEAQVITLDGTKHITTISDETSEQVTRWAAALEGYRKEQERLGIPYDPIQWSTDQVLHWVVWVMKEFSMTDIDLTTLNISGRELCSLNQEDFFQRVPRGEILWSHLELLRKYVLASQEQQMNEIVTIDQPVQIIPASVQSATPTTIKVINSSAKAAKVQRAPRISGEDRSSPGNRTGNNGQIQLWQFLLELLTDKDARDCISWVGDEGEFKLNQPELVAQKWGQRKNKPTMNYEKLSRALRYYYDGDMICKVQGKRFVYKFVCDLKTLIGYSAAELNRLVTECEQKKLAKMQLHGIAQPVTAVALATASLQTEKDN
# Outline: as §1
# [4] = target: T4, ERG (Homo sapiens, UniProt P11308 1-479); settings: protein: recombinant; tags: N-terminal GST; dsDNA, one strand shown
# T4 sequence: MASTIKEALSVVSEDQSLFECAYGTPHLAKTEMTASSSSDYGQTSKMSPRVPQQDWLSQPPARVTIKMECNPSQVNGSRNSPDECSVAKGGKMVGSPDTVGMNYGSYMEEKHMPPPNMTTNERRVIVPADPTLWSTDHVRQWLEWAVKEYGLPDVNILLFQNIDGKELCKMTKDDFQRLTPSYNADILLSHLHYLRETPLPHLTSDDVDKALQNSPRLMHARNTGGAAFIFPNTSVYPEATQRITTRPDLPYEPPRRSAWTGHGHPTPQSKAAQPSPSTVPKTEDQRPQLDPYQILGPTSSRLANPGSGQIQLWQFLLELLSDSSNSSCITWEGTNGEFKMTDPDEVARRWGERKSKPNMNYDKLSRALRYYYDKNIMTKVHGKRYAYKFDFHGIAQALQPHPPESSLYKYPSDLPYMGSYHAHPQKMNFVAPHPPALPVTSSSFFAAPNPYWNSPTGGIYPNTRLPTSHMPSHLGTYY
# Outline: as §1
# [5] = target: ELF1 (Homo sapiens, UniProt P32519 1-619); settings: protein: recombinant; tags: N-terminal GST; dsDNA, one strand shown
# Sequence of ELF1 (P32519 whole entry): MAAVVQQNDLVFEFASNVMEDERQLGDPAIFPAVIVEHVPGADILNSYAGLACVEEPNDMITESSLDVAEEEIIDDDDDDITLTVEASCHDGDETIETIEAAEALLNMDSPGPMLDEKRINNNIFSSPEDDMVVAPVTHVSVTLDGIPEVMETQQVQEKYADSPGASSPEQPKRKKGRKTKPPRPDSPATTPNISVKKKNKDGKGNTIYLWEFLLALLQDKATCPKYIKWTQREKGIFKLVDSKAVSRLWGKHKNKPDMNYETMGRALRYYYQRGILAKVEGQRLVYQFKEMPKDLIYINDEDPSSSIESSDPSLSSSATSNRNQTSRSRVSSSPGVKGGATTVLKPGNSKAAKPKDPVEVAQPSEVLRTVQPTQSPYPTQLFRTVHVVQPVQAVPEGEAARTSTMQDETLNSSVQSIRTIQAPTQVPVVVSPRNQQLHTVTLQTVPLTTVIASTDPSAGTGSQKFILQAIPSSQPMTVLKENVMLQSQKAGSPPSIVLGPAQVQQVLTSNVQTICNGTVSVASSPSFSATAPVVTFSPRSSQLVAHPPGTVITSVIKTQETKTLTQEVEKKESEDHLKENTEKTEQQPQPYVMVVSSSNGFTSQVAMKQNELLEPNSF
# Outline: as §1
# [6] = target: T5, EHF (Homo sapiens, UniProt Q9NZC4 1-300); settings: protein: recombinant; tags: N-terminal GST; dsDNA, one strand shown
# T5 sequence: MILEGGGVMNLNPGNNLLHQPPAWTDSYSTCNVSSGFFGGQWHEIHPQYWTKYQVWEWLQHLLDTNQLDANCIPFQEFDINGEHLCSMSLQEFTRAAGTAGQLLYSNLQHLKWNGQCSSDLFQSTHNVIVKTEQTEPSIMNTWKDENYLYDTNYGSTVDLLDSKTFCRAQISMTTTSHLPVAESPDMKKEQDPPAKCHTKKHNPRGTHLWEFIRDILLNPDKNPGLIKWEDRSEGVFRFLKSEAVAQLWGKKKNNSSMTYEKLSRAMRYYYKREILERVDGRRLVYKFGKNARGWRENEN
# Outline: as §1
# [7] = target: SPI1 (Homo sapiens, UniProt P17947 1-270); settings: protein: recombinant; tags: N-terminal GST; dsDNA, one strand shown
# Outline: as §1
# [8] = target: SPIB (Homo sapiens, UniProt Q01892 1-262); settings: protein: recombinant; tags: N-terminal GST; dsDNA, one strand shown
# Sequence of SPIB (Q01892 whole entry): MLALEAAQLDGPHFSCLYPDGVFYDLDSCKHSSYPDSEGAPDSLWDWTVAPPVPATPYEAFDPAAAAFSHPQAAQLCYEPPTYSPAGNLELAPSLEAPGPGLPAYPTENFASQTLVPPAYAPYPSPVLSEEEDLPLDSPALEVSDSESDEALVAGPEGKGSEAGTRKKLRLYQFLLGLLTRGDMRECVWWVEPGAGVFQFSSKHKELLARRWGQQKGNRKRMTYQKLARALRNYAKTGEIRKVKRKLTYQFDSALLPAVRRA
# Outline: as §1
# [9] = target: T6, ELK3 (Homo sapiens, UniProt P41970 1-407); settings: protein: recombinant; tags: N-terminal GST; dsDNA, one strand shown
# T6 sequence: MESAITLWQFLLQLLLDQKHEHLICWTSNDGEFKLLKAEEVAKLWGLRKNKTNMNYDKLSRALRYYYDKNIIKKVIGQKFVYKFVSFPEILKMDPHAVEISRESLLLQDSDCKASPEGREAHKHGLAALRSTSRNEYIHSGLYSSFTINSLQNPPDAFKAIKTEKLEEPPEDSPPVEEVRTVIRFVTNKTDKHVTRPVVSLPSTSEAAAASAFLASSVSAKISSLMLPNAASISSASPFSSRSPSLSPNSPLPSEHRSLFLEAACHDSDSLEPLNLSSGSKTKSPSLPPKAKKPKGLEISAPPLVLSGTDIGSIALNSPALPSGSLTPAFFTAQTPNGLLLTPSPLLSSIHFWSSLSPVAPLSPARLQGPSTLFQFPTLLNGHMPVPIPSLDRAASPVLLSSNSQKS
# Outline: as §1
# [10] = target: T7, FEV (Homo sapiens, UniProt Q99581 1-238); settings: protein: recombinant; tags: N-terminal GST; dsDNA, one strand shown
# T7 sequence: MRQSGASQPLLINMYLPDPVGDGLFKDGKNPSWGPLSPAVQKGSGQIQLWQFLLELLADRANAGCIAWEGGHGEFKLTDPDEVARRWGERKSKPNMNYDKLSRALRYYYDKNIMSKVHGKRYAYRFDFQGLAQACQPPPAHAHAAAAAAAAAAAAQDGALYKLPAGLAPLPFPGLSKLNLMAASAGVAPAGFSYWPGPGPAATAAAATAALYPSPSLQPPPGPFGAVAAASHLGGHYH
# Outline: as §1
# [11] = target: ETV5 (Homo sapiens, UniProt P41161 1-510); settings: protein: recombinant; tags: N-terminal GST; dsDNA, one strand shown
# Sequence of ETV5 (P41161 whole entry): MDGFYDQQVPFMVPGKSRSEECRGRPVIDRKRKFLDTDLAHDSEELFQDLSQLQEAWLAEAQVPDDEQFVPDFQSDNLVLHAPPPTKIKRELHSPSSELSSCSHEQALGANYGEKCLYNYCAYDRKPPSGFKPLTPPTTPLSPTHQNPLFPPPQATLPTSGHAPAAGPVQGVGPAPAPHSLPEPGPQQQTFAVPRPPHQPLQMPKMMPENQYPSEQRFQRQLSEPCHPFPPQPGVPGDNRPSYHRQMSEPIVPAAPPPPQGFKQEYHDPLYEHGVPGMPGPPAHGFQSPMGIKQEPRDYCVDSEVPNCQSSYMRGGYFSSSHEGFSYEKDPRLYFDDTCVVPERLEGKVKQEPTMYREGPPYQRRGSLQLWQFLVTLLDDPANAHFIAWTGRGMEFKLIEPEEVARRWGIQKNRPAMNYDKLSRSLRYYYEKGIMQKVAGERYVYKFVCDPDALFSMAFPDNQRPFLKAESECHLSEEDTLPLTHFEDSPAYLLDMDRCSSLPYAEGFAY
# Outline: as §1
# [12] = target: HSF1 (Homo sapiens, UniProt Q00613 1-529); settings: protein: recombinant; tags: N-terminal GST; chain copies: 3; dsDNA, one strand shown
# Sequence of HSF1 (Q00613 whole entry): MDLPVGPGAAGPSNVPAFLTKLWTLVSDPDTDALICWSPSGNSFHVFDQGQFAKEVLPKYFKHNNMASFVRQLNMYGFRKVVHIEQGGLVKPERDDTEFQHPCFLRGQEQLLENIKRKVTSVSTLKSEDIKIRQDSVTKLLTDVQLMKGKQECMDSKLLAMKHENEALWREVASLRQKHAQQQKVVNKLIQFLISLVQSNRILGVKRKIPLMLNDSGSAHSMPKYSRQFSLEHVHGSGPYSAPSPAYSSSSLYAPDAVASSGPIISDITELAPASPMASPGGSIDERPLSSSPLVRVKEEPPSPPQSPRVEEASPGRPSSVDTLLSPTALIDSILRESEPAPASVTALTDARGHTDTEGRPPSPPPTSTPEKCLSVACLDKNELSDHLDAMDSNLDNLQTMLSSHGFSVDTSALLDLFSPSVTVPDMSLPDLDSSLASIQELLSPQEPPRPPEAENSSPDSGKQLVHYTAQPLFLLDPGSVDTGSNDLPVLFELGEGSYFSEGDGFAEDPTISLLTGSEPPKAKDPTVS
# Outline: as §1
# [13] = target: T8, SPIC (Homo sapiens, UniProt Q8N5J4 1-248); settings: protein: recombinant; tags: N-terminal GST; dsDNA, one strand shown
# T8 sequence: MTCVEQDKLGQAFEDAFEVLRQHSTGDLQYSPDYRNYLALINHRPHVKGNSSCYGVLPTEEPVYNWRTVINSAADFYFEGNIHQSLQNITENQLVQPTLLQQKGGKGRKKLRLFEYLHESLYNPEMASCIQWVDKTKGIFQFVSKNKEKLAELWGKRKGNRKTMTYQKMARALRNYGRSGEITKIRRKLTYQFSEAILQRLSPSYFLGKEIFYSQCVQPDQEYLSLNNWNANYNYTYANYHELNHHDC
# Outline: as §1
# [14] = target: ELF4 (Homo sapiens, UniProt Q99607 1-663); settings: protein: recombinant; tags: N-terminal GST; dsDNA, one strand shown
# Sequence of ELF4 (Q99607 whole entry): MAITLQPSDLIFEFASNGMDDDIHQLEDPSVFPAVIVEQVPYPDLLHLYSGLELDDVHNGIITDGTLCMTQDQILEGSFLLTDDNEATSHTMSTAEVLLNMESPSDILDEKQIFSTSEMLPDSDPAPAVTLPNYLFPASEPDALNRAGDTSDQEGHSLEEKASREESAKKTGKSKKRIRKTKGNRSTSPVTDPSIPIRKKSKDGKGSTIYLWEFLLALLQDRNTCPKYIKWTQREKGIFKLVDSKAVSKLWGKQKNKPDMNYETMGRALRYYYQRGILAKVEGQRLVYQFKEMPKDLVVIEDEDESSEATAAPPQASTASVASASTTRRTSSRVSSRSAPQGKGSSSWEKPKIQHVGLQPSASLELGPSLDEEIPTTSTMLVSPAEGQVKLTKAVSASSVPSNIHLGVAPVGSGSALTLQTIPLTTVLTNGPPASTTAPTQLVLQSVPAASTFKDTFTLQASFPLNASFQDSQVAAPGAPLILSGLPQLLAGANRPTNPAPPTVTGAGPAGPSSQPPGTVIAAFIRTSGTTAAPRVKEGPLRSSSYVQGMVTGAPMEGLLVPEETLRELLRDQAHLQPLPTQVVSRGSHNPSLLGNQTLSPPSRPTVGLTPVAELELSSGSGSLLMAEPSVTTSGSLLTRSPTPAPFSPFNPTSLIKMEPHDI
# Outline: as §1
# [15] = target: T9, ELK4 (Homo sapiens, UniProt P28324-2 1-405); settings: protein: recombinant; tags: N-terminal GST; dsDNA, one strand shown
# T9 sequence: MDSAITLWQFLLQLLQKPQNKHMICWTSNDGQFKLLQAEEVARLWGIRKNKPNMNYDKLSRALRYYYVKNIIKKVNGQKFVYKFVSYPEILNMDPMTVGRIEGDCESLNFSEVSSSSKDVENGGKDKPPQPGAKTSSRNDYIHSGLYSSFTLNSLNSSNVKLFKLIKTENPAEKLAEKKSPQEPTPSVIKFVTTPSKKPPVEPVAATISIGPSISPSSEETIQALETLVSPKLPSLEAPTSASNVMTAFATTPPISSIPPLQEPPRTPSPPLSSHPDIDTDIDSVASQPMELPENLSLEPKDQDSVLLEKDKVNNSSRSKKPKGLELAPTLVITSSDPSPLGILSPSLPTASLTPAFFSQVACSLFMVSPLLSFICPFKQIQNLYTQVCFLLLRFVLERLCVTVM
# Outline: as §1
# [16] = target: T10, ETV2 (Homo sapiens, UniProt O00321 1-342); settings: protein: recombinant; tags: N-terminal GST; dsDNA, one strand shown
# T10 sequence: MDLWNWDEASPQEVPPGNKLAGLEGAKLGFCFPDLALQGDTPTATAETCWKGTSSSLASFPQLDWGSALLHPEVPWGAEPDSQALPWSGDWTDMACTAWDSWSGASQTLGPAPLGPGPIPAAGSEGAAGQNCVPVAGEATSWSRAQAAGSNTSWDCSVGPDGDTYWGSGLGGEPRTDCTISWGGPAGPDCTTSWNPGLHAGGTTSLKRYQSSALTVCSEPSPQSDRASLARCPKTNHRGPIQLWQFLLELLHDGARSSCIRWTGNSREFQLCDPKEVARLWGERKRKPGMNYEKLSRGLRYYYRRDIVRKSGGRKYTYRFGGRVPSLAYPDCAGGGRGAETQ
# Outline: as §1
# [17] = target: T11, ELF3 (Homo sapiens, UniProt P78545 1-371); settings: protein: recombinant; tags: N-terminal GST; dsDNA, one strand shown
# T11 sequence: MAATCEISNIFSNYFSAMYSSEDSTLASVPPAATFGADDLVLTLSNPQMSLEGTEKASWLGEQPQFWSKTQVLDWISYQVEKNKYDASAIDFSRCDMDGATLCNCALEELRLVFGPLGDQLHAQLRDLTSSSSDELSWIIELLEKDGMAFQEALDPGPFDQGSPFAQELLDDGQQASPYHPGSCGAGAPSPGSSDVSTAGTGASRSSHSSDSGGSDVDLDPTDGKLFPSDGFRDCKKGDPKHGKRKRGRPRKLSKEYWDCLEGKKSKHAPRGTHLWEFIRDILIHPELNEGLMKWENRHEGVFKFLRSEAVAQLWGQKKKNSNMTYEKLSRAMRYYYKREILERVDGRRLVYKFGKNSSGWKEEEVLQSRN
# Outline: as §1
# [18] = target: CRX (Homo sapiens, UniProt O43186 1-299); settings: protein: recombinant; tags: N-terminal GST; dsDNA, one strand shown
# Sequence of CRX (O43186 whole entry): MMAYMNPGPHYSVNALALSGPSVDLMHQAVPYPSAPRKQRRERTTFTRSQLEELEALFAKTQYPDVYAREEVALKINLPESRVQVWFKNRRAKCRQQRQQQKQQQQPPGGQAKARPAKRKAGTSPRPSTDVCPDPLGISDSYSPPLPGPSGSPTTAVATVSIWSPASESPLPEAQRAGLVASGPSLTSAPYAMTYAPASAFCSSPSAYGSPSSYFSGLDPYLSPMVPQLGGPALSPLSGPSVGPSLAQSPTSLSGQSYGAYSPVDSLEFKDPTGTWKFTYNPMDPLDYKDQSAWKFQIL
# Outline: as §1
# [19] = target: ETV1 (Homo sapiens, UniProt P50549 1-477); settings: protein: recombinant; tags: N-terminal GST; dsDNA, one strand shown
# Sequence of ETV1 (P50549 whole entry): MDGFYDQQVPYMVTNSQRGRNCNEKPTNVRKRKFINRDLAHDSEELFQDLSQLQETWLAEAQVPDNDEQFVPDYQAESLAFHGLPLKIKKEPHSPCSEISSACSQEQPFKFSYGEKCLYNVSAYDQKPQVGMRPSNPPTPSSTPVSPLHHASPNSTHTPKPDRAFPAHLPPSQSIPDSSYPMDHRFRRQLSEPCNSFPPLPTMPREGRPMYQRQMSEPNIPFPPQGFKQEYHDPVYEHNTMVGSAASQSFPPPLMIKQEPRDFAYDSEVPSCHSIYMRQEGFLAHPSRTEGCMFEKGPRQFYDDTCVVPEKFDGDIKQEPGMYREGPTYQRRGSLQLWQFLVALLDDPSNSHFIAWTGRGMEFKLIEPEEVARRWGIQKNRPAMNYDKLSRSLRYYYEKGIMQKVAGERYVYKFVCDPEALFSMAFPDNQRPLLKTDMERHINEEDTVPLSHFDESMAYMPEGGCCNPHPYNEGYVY
# Outline: as §1
sequence,measurement,setting,value
AATGAG,binding signal,[1],"1.09 fold enrichment (6-mer frequency, TF over GST control)"
same,binding signal,[2],"1.18 fold enrichment (6-mer frequency, TF over GST control)"
same,binding signal,[3],"1.22 fold enrichment (6-mer frequency, TF over GST control)"
same,binding signal,[4],"1.12 fold enrichment (6-mer frequency, TF over GST control)"
same,binding signal,[5],"1.14 fold enrichment (6-mer frequency, TF over GST control)"
same,binding signal,[6],"1.18 fold enrichment (6-mer frequency, TF over GST control)"
same,binding signal,[7],"1.51 fold enrichment (6-mer frequency, TF over GST control)"
same,binding signal,[8],"1.08 fold enrichment (6-mer frequency, TF over GST control)"
same,binding signal,[9],"1.23 fold enrichment (6-mer frequency, TF over GST control)"
same,binding signal,[10],"1.14 fold enrichment (6-mer frequency, TF over GST control)"
same,binding signal,[11],"1.17 fold enrichment (6-mer frequency, TF over GST control)"
same,binding signal,[12],"1.05 fold enrichment (6-mer frequency, TF over GST control)"
same,binding signal,[13],"1.31 fold enrichment (6-mer frequency, TF over GST control)"
same,binding signal,[14],"1.14 fold enrichment (6-mer frequency, TF over GST control)"
same,binding signal,[15],"1.14 fold enrichment (6-mer frequency, TF over GST control)"
same,binding signal,[16],"1.46 fold enrichment (6-mer frequency, TF over GST control)"
same,binding signal,[17],"1.25 fold enrichment (6-mer frequency, TF over GST control)"
same,binding signal,[18],"1.08 fold enrichment (6-mer frequency, TF over GST control)"
same,binding signal,[19],"1.21 fold enrichment (6-mer frequency, TF over GST control)"
